Only some compounds are listed: those with a hit (about 12% of all), similar ones and a draw of the others.
KCC2 mod – KCC2 cotransporter modulators, thallium flux, primary screen, cell-based, HEK293 KCC2, FluoZin-2 fluorescence, MLSMR; KCC2 cells, thallium flux FluoZin-2 fluorescence; AID 1456, 2008; actives 2.2% (n = 190,000); B-score of Tl+ flux slope (higher = more flux/activation; lower = inhibition) at 10 µM;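 active = thallium flux slope and its plate-corrected score both differing from the plate sample mean at a set confidence after two filtering rounds, in either direction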;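 also: slope of fluorescence scaled to starting intensity during 10 to 20 s after thallium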
ROMK primary – ROMK potassium channel modulators, primary screen, cell-based, thallium flux, MLSMR library; Tet-inducible ROMK, thallium flux fluorescence; actives lie on both sides; B-score at 10 µM; actives 2% (n = 130,000);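 active = signal ratio slope over the read window, or its plate-corrected B-score, at least 3 SD from the plate mean, either direction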;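 also: B-score of the F/F0 ratio slope over 7 to 12 s after thallium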
Target sequence (P48048 whole entry, looked up): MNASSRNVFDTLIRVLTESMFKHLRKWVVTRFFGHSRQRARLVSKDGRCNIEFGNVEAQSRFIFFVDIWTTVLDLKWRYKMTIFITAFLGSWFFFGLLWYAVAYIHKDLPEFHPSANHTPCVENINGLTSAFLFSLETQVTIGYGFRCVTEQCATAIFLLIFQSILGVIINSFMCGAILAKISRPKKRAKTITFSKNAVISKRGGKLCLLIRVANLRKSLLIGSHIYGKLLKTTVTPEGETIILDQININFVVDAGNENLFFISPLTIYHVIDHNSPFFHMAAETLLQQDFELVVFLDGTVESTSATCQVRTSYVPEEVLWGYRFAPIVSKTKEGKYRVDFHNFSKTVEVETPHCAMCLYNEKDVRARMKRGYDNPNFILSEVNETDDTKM
L major viab – Leishmania major promastigote growth inhibition, primary screen; Leishmania major promastigotes, resazurin fluorescence viability; inhibition, % at 10 µM; actives 9% (n = 200,000); AID 1063, 2008; in the data active = inhibition above about 50%;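 also: promastigotes grown with compound for 44 hours at 28 °C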
WT yeast gro inh – growth inhibition of WT strain, primary screen, mitochondrial fusion inhibitor project, WT and mutant strains, chemical genetic | AID 1362, 2008 | mitochondrial fusion phenotypic screen | actives 2.1% (n = 190,000) | inhibition, % at 10 µM; in the data active = inhibition above about 58%; tested in S. cerevisiae
m-calpain inh – inhibitors of pig calpain II, primary screen, biochemical, fluorogenic peptide substrate, 1536-well; purified calpain II, 30 min; inhibition, % at 16 µM; actives 0.37% (n = 220,000);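 active = inhibition above about 50%, limit read from the data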
ROMK retest – ROMK channel modulator hit retest, confirmation, cell-based, thallium flux, duplicate, resupplied hits. AID 1917, 2009. actives 54% (n = 3,000). normalized thallium flux (F/F0 slope) at 10 µM. shares compounds with ROMK primary. fluorescence ratio; active compounds read low;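 active = Flux at 10 µM at least 3 SD below or above vehicle control mean in one or both replicates; inconclusive = no clear call, values can overlap the other calls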
* hit, by the source's call; i = inactive; ? = inconclusive; nt = no result given.

SMILES | KCC2 mod | ROMK primary | L major viab | WT yeast gro inh | m-calpain inh | ROMK retest
Cc1ccc(CN2CCC(c3nc4ccc(Cl)cc4[nH]3)CC2)cc1 | nt | nt | 92.2* | 0.7 | 16.8 | ?
CC(=O)Nc1ccc(OCCOc2ccc(/C=C3/C(=N)N4C=CSC4=NC3=O)cc2)cc1 | -0.585 | 4.12* | -1.2 | 0.6 | 9.9 | ?
COc1ccc(S(=O)(=O)c2cnc3ccc(OC)cc3c2N2CCC3(CC2)OCCO3)cc1 | -0.824 | nt | 4.9 | 4.3 | 1.8 | 0.0503*
CC1(C)CC(=O)C2=C(C1)OC(N)=C(C#N)C2c1ccccc1 (centres undefined) | -0.702 | nt | -3.4 | 8.9 | 18.3 | nt
Cc1ccc(-n2ncc3c(NCc4cccnc4)ncnc32)c(C)c1 | 0.285 | -0.207 | -6.2 | -0.4 | -12.4 | 0.0665*
COc1cc(CN2CCN(Cc3ccc([N+](=O)[O-])cc3)CC2)c([N+](=O)[O-])cc1OC | -0.392 | -4.26* | 67.7* | 14.2 | -23.0 | 0.0444*
O=C(/C=C/c1ccccc1)Nn1cnc2ccccc2c1=O | -0.26 | nt | -6.7 | -0.1 | 9.9 | nt
COc1ccc(N2CCN(CC(O)COCCOc3ccc(Br)cc3)CC2)cc1 (centres undefined) | -0.657 | -2.39* | -10.8 | 32.0 | -2.7 | 0.0578*
Cc1ccc(C(=O)N/C(=C\c2ccc(-c3cc(Cl)ccc3Cl)o2)C(=O)NCc2cccnc2)cc1 | -2.07 | 0.209 | 37.5 | -8.1 | -155.6 | nt
CCCCCN1N=C(C)CC1=O | 1.52 | 2.68* | 9.1 | 2.0 | 11.6 | 0.0794
Cc1ccc(C(=O)CSc2ccc(-c3cccnc3)nn2)cc1 | -0.273 | -0.499 | -0.8 | -5.1 | -5.9 | nt
CCOC(=O)c1c(C)oc2ccc(NS(=O)(=O)c3ccc4c5c(cccc35)C(=O)N4)cc12 | 0.0312 | -2.96* | 91.0* | 1.6 | -86.4 | 0.0838
N=C1/C(=C\c2coc3ccccc3c2=O)C(=O)N=C2SC=CN12 | nt | nt | nt | nt | 4.3 | 0.0377*
Cc1cccc(NC(=O)c2ccc(CN3CCN(Cc4ccccc4)CC3)cc2)c1 | -0.581 | -2.12* | 99.5* | 7.7 | 19.1 | ?
COc1ccc(S(=O)(=O)NCC(=O)N(CC(=O)NCC2CCCO2)c2cc(C)ccc2C)cc1 (centres undefined) | -0.0955 | -1.2 | 3.0 | -1.9 | 8.6 | nt
Cc1ccc(-n2ncc(C(=O)Nc3cc(Cl)ccc3C)c2C2CCNCC2)cc1C | -0.717 | -3.25* | -10.2 | 5.2 | -9.0 | 0.0455*
CCN(C1CCCCC1)S(=O)(=O)c1ccc(OC)c(C)c1 | -0.522 | -3.41* | 3.2 | -0.5 | 5.7 | 0.0663*
O=C(O)c1ccccc1-c1nc2cc(Cl)ccc2c(=O)n1O | 0.584 | -3.21* | -15.7 | -11.6 | -21.4 | 0.0682*
CCCCCCCCCCCCCCCCn1cc[n+](CC(C)=O)c1 | 0.0889 | -4.86* | 100.3* | 97.9 | 53.8* | 0.063*
Clc1ccc(-c2nc3ccccn3c2CN2CCOCC2)cc1 | nt | nt | 35.4 | -2.3 | -28.1 | nt
O=C(CNCc1ccccn1)Nc1cc(S(=O)(=O)N2CCCCC2)ccc1Cl | -1.28 | -0.12 | -0.5 | 1.5 | -11.2 | nt
COc1ccc2c(C)nc(Nc3nc(C)cc(C)n3)nc2c1 | -0.536 | 0.883 | 21.6 | 18.3 | -66.1 | nt
Cc1cc(NS(=O)(=O)c2ccc3c(c2)OCCO3)no1 | 0.537 | nt | nt | nt | -10.0 | nt
COc1cc(/C=N/NS(=O)(=O)c2ccc3ccccc3c2)ccc1OCCN1CCOCC1 | 0.000623 | 0.359 | -3.6 | -1.5 | -41.7 | nt
CCc1sc(NS(C)(=O)=O)nc1-c1ccccc1 | 0.546 | 2.81* | -5.1 | -3.1 | 12.2 | 0.0829
COC(=O)Nc1nnc(-c2ccccc2Cl)s1 | -2.03 | nt | 3.2 | 16.7 | -93.0 | nt
Cc1nc2ccccc2c(=O)n1/N=C/c1ccccc1 | 0.632 | nt | -1.4 | 9.4 | 28.4 | nt
CCOc1cc(Br)c(/C=C2/C(=O)N(C)C(=S)N2CC(=O)OC)cc1OC | -0.0186 | -2.56* | 6.5 | 16.6 | -128.7 | 0.0755
CC(/C=N/NC(=O)c1cc(-c2cccnc2)nc2c1c(C)nn2-c1ccccc1)=C\c1ccccc1 | 1.21 | nt | 56.9* | 6.7 | -239.9 | ?

Source: PubChem BioAssay (several laboratories)
